Experimental data published in PubChem BioAssay (NCATS).
Values joined by “and” are separate entries in the source; they are usually repeats but may differ in a detail not shown here. Equal values may be shown once. Inconclusive results are not listed. Active and inactive are the calls of the source. Unless noted, calls follow the shape of the full dose curve.

Experiments:
[1] = target: Bile acid receptor (Homo sapiens) (UniProt Q96RI1); test: qHTS assay for small molecule antagonists of farnesoid X receptor signaling (AID 588526); conditions: HEK293T FXR-UAS-bla, beta-lactamase ratio, antagonist mode; series mostly up to 76.7 µM; also: % is scaled to controls: 0 for no effect and ±100 for the full control effect
Method in brief: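 Antagonist mode: titrated compounds tested against chenodeoxycholic acid stimulation (normalized to 50 uM CDCA and DMSO) in GeneBLAzer HEK293T cells for 16 h. Beta-lactamase read by CCF4 fluorescence; IC50 from Hill fits.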

[2] = qHTS assay for small molecule antagonists of peroxisome proliferator-activated receptor delta signaling (AID 588535; active = well fitted inhibition curve with a large enough effect in the signal ratio, with a control signal flat, not every such curve was filed as active; the % refers to the signal ratio;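 as to max response: cells co-treated with a PPAR-delta agonist as stimulator during compound exposure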); conditions: HEK293T PPARd-UAS-bla, beta-lactamase FRET ratio, 18 h; 460 nm channel
Method in brief: (§1)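 Antagonist-mode beta-lactamase reporter (GeneBLAzer PPAR-delta-UAS-bla) in HEK293T cells, 2% charcoal/dextran FBS, 4000 cells/well. Compound titrations, 18 h at 37 C; CCF4 ratio read, IC50 and efficacy from Hill fits.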

[3] = target: Peroxisome proliferator-activated receptor delta (Homo sapiens) (UniProt Q03181); test: as above; conditions: HEK293T PPARd-UAS-bla, beta-lactamase FRET ratio, 18 h; series mostly up to 76.7 µM
Method in brief: as §1

[4] = target: Peroxisome proliferator-activated receptor gamma (Homo sapiens) (UniProt P37231); test: qHTS assay for small molecule agonists of peroxisome proliferator-activated receptor gamma signaling (AID 588536; active = well fitted curve in the direction sought with a large enough effect in the signal ratio, with a control signal flat, not every such curve was filed as active; the % refers to the signal ratio;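 also: 0% = DMSO basal wells and 100% = rosiglitazone at 2 µM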); conditions: HEK293 PPARg-UAS-bla, beta-lactamase ratio, 16 h, percent of rosiglitazone response, DMSO as zero; series mostly up to 76.7 µM
Method in brief: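 HEK293 UAS-bla reporter line, 1% charcoal/dextran FBS; titration, 16 h, 37 C; CCF4 loading 2 h RT; fluorescence 460/530 nm. Normalized to rosiglitazone 2 uM = 100%, DMSO = 0%.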

[5] = target: Peroxisome proliferator-activated receptor gamma (Homo sapiens) (UniProt P37231); test: qHTS assay for small molecule antagonists of peroxisome proliferator-activated receptor gamma signaling (AID 588537; active = well fitted inhibition curve with a large enough effect in the signal ratio, with a control signal flat, not every such curve was filed as active; the % refers to the signal ratio;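 also: reporter cells co-stimulated with 50 nM rosiglitazone agonist during compound treatment; % of control where 0% means no effect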); conditions: HEK293 PPARg-UAS-bla, beta-lactamase ratio, antagonist mode; series mostly up to 76.8 µM
Method in brief: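 PPARγ-UAS-bla HEK293 cells (3000/well) in 1% charcoal/dextran-stripped FBS are treated with compound, then stimulated with 50 nM rosiglitazone for 16 h at 37 °C. Read-out is CCF4 β-lactamase fluorescence after 2 h at RT. IC50 comes from Hill fits normalised to rosiglitazone and DMSO.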

[6] = target: Vitamin D3 receptor (Homo sapiens) (UniProt P11473); test: qHTS assay for small molecule antagonists of vitamin D receptor signaling (AID 588541); conditions: HEK293T VDR-UAS-bla, beta-lactamase ratio, antagonist mode; series mostly up to 76.7 µM;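 also: receptor activated by calcitriol during compound treatment; % is scaled to controls: 0 for no effect and ±100 for the full control effect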
Method in brief: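 VDR-UAS-bla HEK293T cells in 2% charcoal-stripped FBS were stimulated with 1-alpha,25-dihydroxyvitamin D3 (3 nM final) plus compound for 16 h at 37 C. The beta-lactamase CCF4 readout was normalized to 50 nM agonist and DMSO, and Hill fits gave IC50.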

[7] = target: Vitamin D3 receptor (Homo sapiens) (UniProt P11473); test: qHTS assay for small molecule agonists of vitamin D receptor signaling (AID 588543); conditions: HEK293T VDR-UAS-bla, beta-lactamase ratio, 16 h; series mostly up to 76.8 µM;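 also: 0% = DMSO basal and 100% = reference agonist control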
Method in brief: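 VDR-UAS-bla HEK293T cells, 2000/well, 2% charcoal-stripped FBS; compound titration 16 h at 37 C; CCF4 beta-lactamase ratio read. Normalized to 50 nM 1-alpha,25-dihydroxyvitamin D3 (100%) and DMSO; Hill fit gives EC50, efficacy.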

[8] = target: Glucocorticoid receptor (Homo sapiens) (UniProt P04150); test: qHTS assay for small molecule agonists of glucocorticoid receptor signaling (AID 588532; active = well fitted curve in the direction sought with a large enough effect in the signal ratio, with a control signal flat; the % refers to the signal ratio;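 also: 100% = dexamethasone at 0.1 µM and 0% = DMSO only wells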); conditions: HeLa MMTV-bla, beta-lactamase ratio, agonist, 18 h; stronger effect = higher value; percent of dexamethasone control, DMSO zero
Method in brief: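 MMTV-bla HeLa beta-lactamase reporter cells in 1% charcoal/dextran FBS medium, compounds up to 92 uM for 18 h at 37 C, CCF4 readout; normalized to 0.1 uM dexamethasone (100%), EC50 and efficacy from Hill fits.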

[9] = target: Glucocorticoid receptor (Homo sapiens) (UniProt P04150); test: qHTS assay for small molecule antagonists of glucocorticoid receptor signaling (AID 588533; active = well fitted inhibition curve with a large enough effect in the signal ratio, with a control signal flat, not every such curve was filed as active; the % refers to the signal ratio; also: % is scaled to controls: 0 for no effect and ±100 for the full control effect); conditions: HeLa MMTV-bla, GRE beta-lactamase ratio, antagonist mode, 18 h; series mostly up to 76.8 µM
Method in brief: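 Antagonist-mode qHTS: compound titrations added to GRE-bla HeLa cells, then dexamethasone 2 nM final; 18 h, 37 C. CCF4 FRET fluorescence normalized to dexamethasone and DMSO; IC50 from Hill fit.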

Bile acid receptor (Homo sapiens), sequence (Q96RI1 whole entry, looked up): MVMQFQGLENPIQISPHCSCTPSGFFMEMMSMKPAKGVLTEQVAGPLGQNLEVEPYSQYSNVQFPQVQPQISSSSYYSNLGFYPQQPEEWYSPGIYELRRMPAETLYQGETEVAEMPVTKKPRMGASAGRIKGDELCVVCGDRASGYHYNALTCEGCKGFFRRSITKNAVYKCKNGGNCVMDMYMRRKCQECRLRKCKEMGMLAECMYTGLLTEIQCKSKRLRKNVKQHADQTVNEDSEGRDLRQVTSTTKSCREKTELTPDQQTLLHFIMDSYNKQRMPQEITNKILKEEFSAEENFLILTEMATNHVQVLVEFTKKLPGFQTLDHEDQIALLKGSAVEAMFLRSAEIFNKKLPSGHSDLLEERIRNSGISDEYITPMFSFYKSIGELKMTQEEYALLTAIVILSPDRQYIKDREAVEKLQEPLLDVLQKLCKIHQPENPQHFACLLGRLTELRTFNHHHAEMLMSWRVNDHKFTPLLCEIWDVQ
Vitamin D3 receptor (Homo sapiens), sequence (P11473 whole entry, looked up): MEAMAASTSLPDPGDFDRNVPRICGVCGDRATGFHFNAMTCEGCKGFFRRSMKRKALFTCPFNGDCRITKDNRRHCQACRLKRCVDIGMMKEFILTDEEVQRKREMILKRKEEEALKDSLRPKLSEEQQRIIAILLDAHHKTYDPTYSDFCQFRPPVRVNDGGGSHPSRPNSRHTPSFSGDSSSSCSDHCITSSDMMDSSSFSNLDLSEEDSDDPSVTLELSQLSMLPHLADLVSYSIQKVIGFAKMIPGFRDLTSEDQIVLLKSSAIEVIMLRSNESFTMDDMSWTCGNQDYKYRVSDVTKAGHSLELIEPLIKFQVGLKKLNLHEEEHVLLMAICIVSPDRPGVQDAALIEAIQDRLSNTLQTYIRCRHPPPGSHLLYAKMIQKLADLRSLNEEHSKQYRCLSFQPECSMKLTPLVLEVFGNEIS
Glucocorticoid receptor (Homo sapiens), sequence (P04150 whole entry, looked up): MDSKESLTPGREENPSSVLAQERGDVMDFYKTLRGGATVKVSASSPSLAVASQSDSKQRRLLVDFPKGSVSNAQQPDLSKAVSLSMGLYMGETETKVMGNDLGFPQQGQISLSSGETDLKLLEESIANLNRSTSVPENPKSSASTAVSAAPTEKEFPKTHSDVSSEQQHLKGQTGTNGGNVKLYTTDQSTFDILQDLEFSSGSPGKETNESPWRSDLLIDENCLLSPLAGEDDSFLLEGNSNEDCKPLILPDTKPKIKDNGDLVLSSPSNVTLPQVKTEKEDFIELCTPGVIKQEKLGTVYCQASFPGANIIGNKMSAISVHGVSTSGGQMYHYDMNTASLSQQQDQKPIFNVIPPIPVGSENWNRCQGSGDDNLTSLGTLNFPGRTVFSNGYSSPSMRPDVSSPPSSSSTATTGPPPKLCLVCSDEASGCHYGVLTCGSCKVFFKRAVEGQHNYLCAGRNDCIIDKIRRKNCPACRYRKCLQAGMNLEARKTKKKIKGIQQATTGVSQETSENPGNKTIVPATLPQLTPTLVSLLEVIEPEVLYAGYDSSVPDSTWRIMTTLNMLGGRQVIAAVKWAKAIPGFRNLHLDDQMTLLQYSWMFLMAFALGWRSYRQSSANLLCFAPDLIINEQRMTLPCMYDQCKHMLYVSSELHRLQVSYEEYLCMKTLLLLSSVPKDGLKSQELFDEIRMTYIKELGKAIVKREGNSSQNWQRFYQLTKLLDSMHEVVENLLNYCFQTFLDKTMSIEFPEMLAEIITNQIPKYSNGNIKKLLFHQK
Peroxisome proliferator-activated receptor gamma (Homo sapiens), sequence (P37231 whole entry, looked up): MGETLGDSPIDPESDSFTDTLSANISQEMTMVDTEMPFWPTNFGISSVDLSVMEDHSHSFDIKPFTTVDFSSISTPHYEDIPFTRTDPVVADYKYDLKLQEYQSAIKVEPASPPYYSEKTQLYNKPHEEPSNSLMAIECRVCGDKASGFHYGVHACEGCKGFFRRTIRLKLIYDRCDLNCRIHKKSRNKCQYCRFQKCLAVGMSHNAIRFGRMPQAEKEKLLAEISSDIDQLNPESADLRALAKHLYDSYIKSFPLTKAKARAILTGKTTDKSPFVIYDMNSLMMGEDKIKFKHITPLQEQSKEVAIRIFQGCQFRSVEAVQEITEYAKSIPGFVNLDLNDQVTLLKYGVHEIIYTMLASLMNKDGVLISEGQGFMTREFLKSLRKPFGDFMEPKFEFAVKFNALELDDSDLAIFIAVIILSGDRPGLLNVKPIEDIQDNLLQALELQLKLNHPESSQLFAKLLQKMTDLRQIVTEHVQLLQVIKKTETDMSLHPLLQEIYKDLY
Peroxisome proliferator-activated receptor delta (Homo sapiens), sequence (Q03181 whole entry, looked up): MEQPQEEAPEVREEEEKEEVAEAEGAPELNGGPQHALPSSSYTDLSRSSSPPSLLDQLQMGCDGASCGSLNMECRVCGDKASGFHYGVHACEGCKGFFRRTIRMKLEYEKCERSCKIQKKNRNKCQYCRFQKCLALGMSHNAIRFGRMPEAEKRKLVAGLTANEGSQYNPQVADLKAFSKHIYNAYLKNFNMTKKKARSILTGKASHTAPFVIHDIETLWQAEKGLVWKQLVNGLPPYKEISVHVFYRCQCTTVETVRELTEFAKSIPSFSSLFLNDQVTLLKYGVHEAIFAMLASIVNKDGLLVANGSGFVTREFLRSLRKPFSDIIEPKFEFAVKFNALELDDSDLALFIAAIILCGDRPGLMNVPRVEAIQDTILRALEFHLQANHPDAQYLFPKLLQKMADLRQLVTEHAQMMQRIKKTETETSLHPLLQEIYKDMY

O=C(O)c1ccc(Cl)c(Cl)c1
inactive: outcome [1] | Potency [3] | outcome [4] | outcome [5] | outcome [6]
20.7%: max response [2]

CCC(C)=O
inactive: outcome [1] | Potency [3] | outcome [4] | outcome [6] | outcome [7]
-36.3%: max response [2]

Cc1ccccc1C#N
inactive: outcome [1] | Potency [3] | outcome [4] | outcome [7]
-5.92%: max response [2]

NC=O
inactive: outcome [1] | outcome [4] | outcome [6] | outcome [7]

CCNc1ccccc1
13.4%: max response [2]
inactive: outcome [1] | outcome [4] | outcome [5] | outcome [7]

CCNc1cc(O)ccc1C
inactive: outcome [1] | outcome [6] | outcome [7]

C=C(C)C(=O)OCC(C)C
-19.3%: max response [2]
inactive: outcome [1] | outcome [4] | outcome [6] | outcome [7]

O=C(O)c1c(Cl)cccc1Cl
inactive: outcome [1] | outcome [4] | outcome [5]

O=P(O)(OCc1ccccc1)OCc1ccccc1
inactive: outcome [1] | outcome [4] | outcome [5] | outcome [6] | outcome [7]

CC(CCl)OC(C)CCl (stereo not given)
6.69%: max response [2]
inactive: activation [8] 1.48% | outcome [9] | Potency [3] | outcome [4]

Cc1ccc(C(=O)O)cc1
inactive: outcome [1] | outcome [4]

Clc1ccccn1
inactive: outcome [1] | Potency [3] | outcome [6] | outcome [7]
26.1%: max response [2]

CC(=O)c1ccccn1
inactive: outcome [1] | outcome [4] | outcome [6] | outcome [7]
-20.6%: max response [2]

C[C@@H]1CC2(OC[C@]3(C)O[C@H]23)O[C@H]2C[C@@]3(C)[C@@H]4CC[C@H]5C(C)(C)C(O[C@@H]6OC[C@@H](O)[C@H](O)[C@H]6O)CC[C@@]56C[C@@]46CC[C@]3(C)[C@@H]12 (stereo not given in full)
inactive: activation [8] -8.99%

CC(C)(C)OC=O
inactive: outcome [1] | outcome [4] | outcome [5] | outcome [6] | outcome [7]

Nc1cccc(N)c1
inactive: outcome [1] | outcome [4] | outcome [5] | outcome [6] | outcome [7]

C=CCOC(=O)CCCCCCCC
inactive: outcome [1] | outcome [4] | outcome [5] | outcome [6] | outcome [7]

CC(C)Cc1nccs1
inactive: outcome [1] | outcome [4] | outcome [6] | outcome [7]

O=C(O)c1ccccc1Cl
inactive: outcome [1] | Potency [3] | outcome [4] | outcome [6] | outcome [7]
-1.82%: max response [2]

CCNS(=O)(=O)c1ccc(C)cc1
inactive: activation [8] -0.758% | outcome [9] | Potency [3] | outcome [4]
8.52%: max response [2]

O=C(O)CNC(=O)c1ccc([N+](=O)[O-])cc1
inactive: outcome [1] | Potency [3] | outcome [4] | outcome [6] | outcome [7]
53.5%: max response [2]

CCCCN(CCO)CCCC
4.41%: max response [2]
inactive: outcome [1] | Potency [3] | outcome [4] | outcome [5] | outcome [6]

Cc1cc([N+](=O)[O-])ccc1N
inactive: outcome [1] | outcome [4] | outcome [5] | outcome [7]

NC(=S)NNC(N)=S
inactive: outcome [1] | outcome [4] | outcome [5]
-7.61% and 32%: max response [2]

O=[N+]([O-])c1ccc2nc[nH]c2c1
inactive: outcome [1] | outcome [4] | outcome [5]

NC(=O)/N=N/C(N)=O
-25.3%: max response [2]
inactive: outcome [1] | outcome [4] | outcome [5] | outcome [7]

C(=C/c1ccccc1)/c1ccccc1
inactive: outcome [1] | Potency [3] | outcome [4] | outcome [5] | outcome [6] | outcome [7]
11.7%: max response [2]

CCOC(C)(C)C
inactive: outcome [1] | outcome [4] | outcome [5] | outcome [7]
-1.23%: max response [2]

C=CCCCCCCC=C
inactive: outcome [1] | outcome [4] | outcome [5] | outcome [6] | outcome [7]
-11.7%: max response [2]

O=Cc1ccc(CO)o1
inactive: outcome [1] | outcome [4] | outcome [6] | outcome [7]

OCCO
inactive: outcome [1] | outcome [4] | outcome [6] | outcome [7]

c1ccc2[nH]cnc2c1
inactive: outcome [1] | outcome [4] | outcome [5] | outcome [6] | outcome [7]

Cc1ccc2ncccc2c1
inactive: activation [8] 6.61% | outcome [9] | Potency [3] | outcome [4]
20.6%: max response [2]

O=C1CCC(=O)O1
inactive: outcome [1] | Potency [3] | outcome [4] | outcome [6] | outcome [7]
24.1%: max response [2]

Cc1ccccc1Br
inactive: outcome [1] | outcome [4] | outcome [6] | outcome [7]

COc1ccc(N)c(C)c1
-12.2%: max response [2]
inactive: outcome [1] | Potency [3] | outcome [6] | outcome [7]

CCCCCCCCCCCCOCC1CO1 (stereo not given)
36.4%: max response [2]
inactive: outcome [1] | Potency [3] | outcome [4] | outcome [7]

CC(C)=CCl
6.55%: max response [2]
inactive: activation [8] 2.68% | outcome [9] | Potency [3] | outcome [6] | outcome [7]

O=Nc1ccc(NO)cc1
-72.9%: max response [2]
inactive: activation [8] 5.11% | outcome [9] | outcome [4] | outcome [6] | outcome [7]

Cc1cccc(Br)c1
inactive: activation [8] -2.46% | outcome [9] | outcome [4]

Cc1cccc2sc(N)nc12
inactive: activation [8] -9.53% | outcome [9] | Potency [3] | outcome [4] | outcome [5] | outcome [7]
24.8%: max response [2]

CCc1ccccc1
inactive: activation [8] -5.09% | outcome [9] | Potency [3] | outcome [4] | outcome [6] | outcome [7]
15%: max response [2]

Cc1cc(C)cc(O)c1
32.1%: max response [2]
inactive: activation [8] -1.28% | outcome [9] | Potency [3] | outcome [4] | outcome [6] | outcome [7]

O=C(Cl)c1c(Cl)cccc1Cl
-5.79%: max response [2]
inactive: activation [8] -4.67% | outcome [9] | outcome [4] | outcome [6] | outcome [7]

C[C@@H]1O[C@@H](O[C@@H]2[C@@H](O)[C@H](OCCc3ccc(O)c(O)c3)O[C@H](CO[C@@H]3O[C@H](CO)[C@@H](O)[C@H](O)[C@H]3O)[C@H]2OC(=O)/C=C/c2ccc(O)c(O)c2)[C@H](O)[C@H](O)[C@H]1O
20.8%: max response [2]
inactive: activation [8] 2.75% | outcome [9] | Potency [3] | outcome [4] | outcome [6] | outcome [7]

CCCC=O
10.5%: max response [2]
inactive: activation [8] -2.2% | outcome [9] | Potency [3] | outcome [4] | outcome [6] | outcome [7]

CC/C=C/C#N
inactive: activation [8] -1.94% | outcome [9] | outcome [4] | outcome [5] | outcome [7]
12.5%: max response [2]

CC(=O)Nc1ccccc1C
8.94%: max response [2]
inactive: activation [8] -4.6% | outcome [9] | Potency [3] | outcome [4] | outcome [5] | outcome [6] | outcome [7]

Nc1ccc(F)cc1F
inactive: activation [8] -11.6% | outcome [9] | Potency [3] | outcome [4] | outcome [6] | outcome [7]
-4.23%: max response [2]

C=CCCC
inactive: activation [8] 5.54% | outcome [9] | Potency [3] | outcome [7]
0.0312%: max response [2]

Cc1cc(C2(c3cc(C)c(O)cc3C)OS(=O)(=O)c3ccccc32)c(C)cc1O
inactive: activation [8] 3.46% | outcome [9] | outcome [4]

C=CC(=O)NC(C)C
-15.9%: max response [2]
inactive: activation [8] 2.34% | outcome [9] | Potency [3] | outcome [4] | outcome [5] | outcome [6] | outcome [7]

Cc1cc(C(=O)O)ccc1[N+](=O)[O-]
inactive: activation [8] 1.49% | outcome [9] | Potency [3] | outcome [4] | outcome [6] | outcome [7]
13.2%: max response [2]

O=C1OC(=O)c2cc([N+](=O)[O-])ccc21
9.55%: max response [2]
inactive: activation [8] 5.66% | outcome [9] | Potency [3] | outcome [4] | outcome [5] | outcome [6] | outcome [7]

O=c1[nH][nH]c(=O)c2cc([N+](=O)[O-])ccc12
inactive: activation [8] 0.885% | outcome [9] | Potency [3] | outcome [4] | outcome [5] | outcome [6] | outcome [7]
10.6%: max response [2]

CC(C)N(C)C
inactive: activation [8] 0.0793% | outcome [9] | Potency [3] | outcome [4] | outcome [5] | outcome [7]
-0.77%: max response [2]

Cc1ccc([N+](=O)[O-])c(N)c1
-3.65%: max response [2]
inactive: activation [8] -0.729% | outcome [9] | Potency [3] | outcome [4] | outcome [7]

Nc1cccc(O)c1
inactive: activation [8] -1.32% | outcome [9] | Potency [3] | outcome [4] | outcome [6] | outcome [7]
11.9%: max response [2]

Cc1c(N)cccc1N
inactive: activation [8] -2.97% | outcome [9] | outcome [6] | outcome [7]
-12.4%: max response [2]
